Experimental data taken from PubChem BioAssay (NCATS).
Records with an inconclusive call do not appear. Active and inactive are the calls of the source. The call rests on the fitted dose curve; in most records, active means well fitted inhibition curve with a large enough effect; inconclusive means small, poorly fitted or top-dose-only effect; inactive means flat fitted curve, though single readings scatter. Peptide text beside a SMILES is read from it.

These molecules were tested on TAB113 (assay: qHTS profiling for inhibitors of Plasmodium falciparum proliferation (AID 504749; further: nearly all actives have a fitted effect of over 60% in size;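 on activity, negative = inhibition: 0% = DMSO vehicle and full inhibition = artemisinin control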)). Details: P. falciparum in erythrocytes, SYBR Green DNA, 72 h; series mostly up to 28.7 µM; activity, negative = inhibition: at the top concentration.
Method in brief: (§1)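 Three-day growth assay of blood-stage parasites in erythrocytes (0.3% parasitemia, 2.5% hematocrit) at 37 C, 5% CO2, quantified by SYBR Green DNA staining after overnight detergent lysis.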
Potency means the concentration at half of the fitted maximal effect.

Row | SMILES | activity, negative = inhibition | Potency
1 | CCN(CCO)CCCC(C)Nc1ccnc2cc(Cl)ccc12 (stereo unspecified) | 0.108% (inactive) | –
2 | CC1=C(C)C(=O)C(C(CCCCCC(=O)O)c2ccccc2)=C(C)C1=O (stereo unspecified) | -25.9% (inactive) | –
3 | Cc1cc2c(s1)Nc1ccccc1N=C2N1CCN(C)CC1 | -0.0543% (inactive) | –
4 | CCC1=C(C)CN(C(=O)NCCc2ccc(S(=O)(=O)NC(=O)NC3CCC(C)CC3)cc2)C1=O (stereo unspecified) | 1.7% (inactive) | –
5 | O=C(NC(Cc1cc(=O)[nH]c2ccccc12)C(=O)O)c1ccc(Cl)cc1 (stereo unspecified) | 3.32% (inactive) | –
6 | Clc1ccc(C(Cn2ccnc2)OCc2ccsc2Cl)c(Cl)c1 (stereo unspecified) | – | 4.47 µM (active)
7 | CN(C)C(=O)COC(=O)Cc1ccc(OC(=O)c2ccc(N=C(N)N)cc2)cc1 | -7.55% (inactive) | –
8 | O=C(O)CCNC(=O)c1ccc(N=Nc2ccc(O)c(C(=O)O)c2)cc1 | 3.79% (inactive) | –
9 | CCC[C@@H]1C[C@@H](C(=O)N[C@@H]([C@H]2O[C@H](SC)[C@H](O)[C@@H](O)[C@H]2O)[C@@H](C)O)N(C)C1 | -19.6% (inactive) | –
10 | CC1(C)CCC(C)(C)c2cc(NC(=O)c3ccc(C(=O)O)cc3)ccc21 | -9.38% (inactive) | –
11 | Cc1cc2cc3c(C)cc(=O)oc3c(C)c2o1 | 2.66% [at 12.8 µM] (inactive) | –
12 | CN(c1nccc(=O)[nH]1)C1CCN(c2nc3ccccc3n2Cc2ccc(F)cc2)CC1 | -26.3% (inactive) | –
13 | Cc1ccc(C)c(OCCCC(C)(C)C(=O)O)c1 | 13.9% (inactive) | –
14 | CC(C)[C@H](N)C(=O)OCCOCn1cnc2c(=O)[nH]c(N)nc21 | 6.37% (inactive) | –
15 | Cc1ncc([N+](=O)[O-])n1CC(C)O (stereo unspecified) | 5.96% (inactive) | –
16 | Cn1c(NCCN(CCO)CCCc2ccc([N+](=O)[O-])cc2)cc(=O)n(C)c1=O | 1.81% (inactive) | –
17 | COc1ccc2cc([C@H](C)C(=O)O)ccc2c1 | 8.78% [at 12.8 µM] (inactive) | –
18 | CS(=O)(=O)OCCCCOS(C)(=O)=O | 3.58% (inactive) | –
19 | COc1ccc(C2(C#N)CCC(C(=O)O)CC2)cc1OC1CCCC1 (stereo unspecified) | 0.165% (inactive) | –
20 | COC(=O)[C@H](Cc1ccccc1)NC(=O)[C@@H](N)CC(=O)O (H-Asp-Phe-OMe) | 26.6% (inactive) | –

Each molecule was assayed on TAB165 in the same assay as above. Details: P. falciparum in erythrocytes, SYBR Green DNA, 72 h; series mostly up to 28.7 µM; activity, negative = inhibition: at the top concentration.
Method in brief: as §1

Row | SMILES | activity, negative = inhibition | Potency
21 | CCN(CCO)CCCC(C)Nc1ccnc2cc(Cl)ccc12 (stereo unspecified) | -1.37% (inactive) | –
22 | Cc1cc2c(s1)Nc1ccccc1N=C2N1CCN(C)CC1 | -4.62% (inactive) | –
23 | CCC1=C(C)CN(C(=O)NCCc2ccc(S(=O)(=O)NC(=O)NC3CCC(C)CC3)cc2)C1=O (stereo unspecified) | 0.85% (inactive) | –
24 | O=C(NC(Cc1cc(=O)[nH]c2ccccc12)C(=O)O)c1ccc(Cl)cc1 (stereo unspecified) | 9.88% (inactive) | –
25 | Clc1ccc(C(Cn2ccnc2)OCc2ccsc2Cl)c(Cl)c1 (stereo unspecified) | – | 1 µM (active)
26 | CN(C)C(=O)COC(=O)Cc1ccc(OC(=O)c2ccc(N=C(N)N)cc2)cc1 | 2.48% (inactive) | –
27 | O=C(O)CCNC(=O)c1ccc(N=Nc2ccc(O)c(C(=O)O)c2)cc1 | 4.21% (inactive) | –
28 | CC1(C)CCC(C)(C)c2cc(NC(=O)c3ccc(C(=O)O)cc3)ccc21 | -2.4% (inactive) | –
29 | Cc1cc2cc3c(C)cc(=O)oc3c(C)c2o1 | -3.32% [at 12.8 µM] (inactive) | –
30 | CN(c1nccc(=O)[nH]1)C1CCN(c2nc3ccccc3n2Cc2ccc(F)cc2)CC1 | -23.5% (inactive) | –
31 | Cc1ccc(C)c(OCCCC(C)(C)C(=O)O)c1 | 0.243% (inactive) | –
32 | CC(C)[C@H](N)C(=O)OCCOCn1cnc2c(=O)[nH]c(N)nc21 | 1.06% (inactive) | –
33 | Cc1ncc([N+](=O)[O-])n1CC(C)O (stereo unspecified) | 1.53% (inactive) | –
34 | Cc1c(C(=O)NN2CCCCC2)nn(-c2ccc(Cl)cc2Cl)c1-c1ccc(Cl)cc1 | – | 10 µM (active)
35 | Cn1c(NCCN(CCO)CCCc2ccc([N+](=O)[O-])cc2)cc(=O)n(C)c1=O | -1.42% (inactive) | –
36 | COc1ccc2cc([C@H](C)C(=O)O)ccc2c1 | -0.114% [at 12.8 µM] (inactive) | –
37 | CS(=O)(=O)OCCCCOS(C)(=O)=O | -3.95% (inactive) | –
38 | COc1ccc(C2(C#N)CCC(C(=O)O)CC2)cc1OC1CCCC1 (stereo unspecified) | 10.3% (inactive) | –
39 | COC(=O)[C@H](Cc1ccccc1)NC(=O)[C@@H](N)CC(=O)O (H-Asp-Phe-OMe) | 9.18% (inactive) | –

Each molecule was assayed on W2 in the same assay as above. Details: P. falciparum in erythrocytes, SYBR Green DNA, 72 h; series mostly up to 28.7 µM; activity, negative = inhibition: at the top concentration.
Method in brief: as §1

Row | SMILES | activity, negative = inhibition | Potency
40 | CCN(CCO)CCCC(C)Nc1ccnc2cc(Cl)ccc12 (stereo unspecified) | 6.57% (inactive) | –
41 | CCC1=C(C)CN(C(=O)NCCc2ccc(S(=O)(=O)NC(=O)NC3CCC(C)CC3)cc2)C1=O (stereo unspecified) | 0.493% (inactive) | –
42 | O=C(NC(Cc1cc(=O)[nH]c2ccccc12)C(=O)O)c1ccc(Cl)cc1 (stereo unspecified) | 2.73% (inactive) | –
43 | Clc1ccc(C(Cn2ccnc2)OCc2ccsc2Cl)c(Cl)c1 (stereo unspecified) | – | 1.69 µM (active)
44 | CN(C)C(=O)COC(=O)Cc1ccc(OC(=O)c2ccc(N=C(N)N)cc2)cc1 | -7.41% (inactive) | –
45 | O=C(O)CCNC(=O)c1ccc(N=Nc2ccc(O)c(C(=O)O)c2)cc1 | -5.19% (inactive) | –
46 | CCC[C@@H]1C[C@@H](C(=O)N[C@@H]([C@H]2O[C@H](SC)[C@H](O)[C@@H](O)[C@H]2O)[C@@H](C)O)N(C)C1 | – | 0.338 µM (active)
47 | CC1(C)CCC(C)(C)c2cc(NC(=O)c3ccc(C(=O)O)cc3)ccc21 | -25.5% (inactive) | –
48 | Cc1cc2cc3c(C)cc(=O)oc3c(C)c2o1 | -2.65% [at 12.8 µM] (inactive) | –
49 | CN(c1nccc(=O)[nH]1)C1CCN(c2nc3ccccc3n2Cc2ccc(F)cc2)CC1 | – | 12 µM (active)
50 | Cc1ccc(C)c(OCCCC(C)(C)C(=O)O)c1 | 8.81% (inactive) | –
51 | CC(C)[C@H](N)C(=O)OCCOCn1cnc2c(=O)[nH]c(N)nc21 | 12.4% (inactive) | –
52 | Cc1ncc([N+](=O)[O-])n1CC(C)O (stereo unspecified) | -0.29% (inactive) | –
53 | Cc1c(C(=O)NN2CCCCC2)nn(-c2ccc(Cl)cc2Cl)c1-c1ccc(Cl)cc1 | – | 6.75 µM (active)
54 | CS(=O)(=O)OCCCCOS(C)(=O)=O | 6.63% (inactive) | –
55 | COc1ccc(C2(C#N)CCC(C(=O)O)CC2)cc1OC1CCCC1 (stereo unspecified) | 15.8% (inactive) | –
56 | COC(=O)[C@H](Cc1ccccc1)NC(=O)[C@@H](N)CC(=O)O (H-Asp-Phe-OMe) | 5.18% (inactive) | –
